Results taken from PubChem BioAssay (NCI).
The panel holds about 79,000 compounds, 15% with a hit somewhere; the sample as a whole holds those more often. Activity calls are given as the source filed them. Cut-off read from the data, not from the text of the source: active = growth inhibition above about 70%; inactive = the rest.

Experiments:
[1] = NCI Yeast Anticancer Drug Screen. Data for the wt2 strain (AID 169);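 note: 0% = growth of vehicle-treated yeast cultures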; settings: S. cerevisiae wt2 strain growth inhibition, stronger effect = higher value
In short: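 Yeast cells were exposed to test compounds, and growth inhibition was measured relative to vehicle-treated controls.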

[2] = NCI Yeast Anticancer Drug Screen. Data for the mlh1 strain (AID 171);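 note: 0% = growth of vehicle-treated control cultures of the same strain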; settings: S. cerevisiae mlh1 strain growth inhibition, stronger effect = higher value
In short: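 Yeast carrying a defined genetic alteration in DNA damage repair or cell cycle control were exposed to test compounds. Growth inhibition was measured relative to vehicle-treated controls.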

[3] = NCI Yeast Anticancer Drug Screen. Data for the sgs1 strain (AID 173);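 note: 0% = growth of vehicle-only control cultures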; settings: S. cerevisiae sgs1 mutant, stronger effect = higher value
In short: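 Yeast mutant strains carrying defined defects in DNA damage repair or cell cycle control were exposed to test compounds. Growth inhibition was scored against vehicle-treated controls.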

[4] = NCI Yeast Anticancer Drug Screen. Data for the mlh1 rad18 strain (AID 175); settings: S. cerevisiae mlh1 rad18 strain growth inhibition, stronger effect = higher value
In short: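 Growth inhibition of the yeast strain was measured after compound exposure and expressed relative to vehicle-treated controls. The strain carries defined defects in DNA damage repair.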

[5] = NCI Yeast Anticancer Drug Screen. Data for the rad18 strain (AID 177); settings: S. cerevisiae rad18 mutant growth inhibition, stronger effect = higher value
In short: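 Yeast carrying a defined DNA damage repair alteration were exposed to compounds. Growth inhibition was expressed relative to vehicle-treated controls.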

[6] = NCI Yeast Anticancer Drug Screen. Data for the rad52 strain (AID 147);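 note: 0% = growth of vehicle-treated control cultures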; settings: S. cerevisiae rad52 mutant growth inhibition, stronger effect = higher value
In short: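 Yeast strain carrying a DNA damage repair alteration was exposed to test compounds. Growth inhibition was measured relative to vehicle-treated controls.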

[7] = NCI Yeast Anticancer Drug Screen. Data for the wt1 strain (AID 149);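 note: 0% = growth of vehicle-treated wt1 cultures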; settings: S. cerevisiae wt1 strain (SPY 50644) growth inhibition, stronger effect = higher value
In short: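 wt1 strain grown with compound or vehicle; inhibition taken from the growth difference.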

[8] = NCI Yeast Anticancer Drug Screen. Data for the rad50EPP+ strain (AID 151);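 note: 0% = growth of vehicle-treated control cultures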; settings: S. cerevisiae rad50 mutant strain, stronger effect = higher value
In short: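 Yeast strain carrying rad50 alteration (rad50EPP+) exposed to compounds; growth inhibition measured relative to vehicle-treated controls.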

[9] = NCI Yeast Anticancer Drug Screen. Data for the mgt1 strain (AID 153); settings: S. cerevisiae mgt1 mutant growth inhibition, stronger effect = higher value
In short: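 Yeast mgt1 strain (DNA repair/cell-cycle alteration panel) exposed to compounds; growth inhibition measured relative to vehicle-treated controls.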

[10] = NCI Yeast Anticancer Drug Screen. Data for the rad50 strain (AID 155);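 note: 0% = growth of vehicle-only cultures of the same strain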; settings: S. cerevisiae rad50 strain growth inhibition, stronger effect = higher value
In short: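 DNA repair mutant yeast, compound exposure, growth read-out; inhibition is taken relative to vehicle.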

[11] = NCI Yeast Anticancer Drug Screen. Data for the mec2-1 strain (AID 157); settings: S. cerevisiae mec2-1 strain, stronger effect = higher value
In short: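 mec2-1 yeast strain, carrying an alteration in DNA damage repair or cell cycle control, was exposed to compounds; growth inhibition was measured relative to vehicle-treated controls.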

[12] = NCI Yeast Anticancer Drug Screen. Data for the rad14 strain (AID 159);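 note: 0% = growth of vehicle-treated control cultures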; settings: S. cerevisiae rad14 strain growth inhibition, stronger effect = higher value
In short: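 DNA repair-defective yeast, compound-exposed; % growth inhibition derived by comparison with vehicle-treated controls.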

[13] = NCI Yeast Anticancer Drug Screen. Data for the CLN2oe strain (AID 163);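 note: 0% = growth of vehicle-only control cultures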; settings: S. cerevisiae CLN2oe strain, stronger effect = higher value
In short: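 Yeast cells carrying a defined cell-cycle control alteration were exposed to test compounds. Growth inhibition was scored against vehicle-treated control cultures.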

[14] = NCI Yeast Anticancer Drug Screen. Data for the cln2 rad14 strain (AID 165);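 note: 0% = growth equal to vehicle treated cultures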; settings: S. cerevisiae cln2 rad14 strain, stronger effect = higher value
In short: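 Yeast carrying cln2 and rad14 alterations (cell cycle control and DNA damage repair) were exposed to compounds. Growth inhibition was measured against vehicle-treated controls.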

[15] = NCI Yeast Anticancer Drug Screen. Data for the bub3 strain (AID 167); settings: S. cerevisiae bub3 mutant strain, stronger effect = higher value
In short: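 In this screen, a yeast mutant lacking normal mitotic checkpoint function is challenged with compound. Relative growth versus vehicle gives the inhibition value.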

[16] = NCI Yeast Anticancer Drug Screen. Data for the sgs1 mgt1 strain (AID 161);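 note: 0% = growth of cultures given vehicle only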; settings: S. cerevisiae sgs1 mgt1 strain, stronger effect = higher value
In short: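 Yeast cells carrying a defined DNA-repair defect were exposed to test compounds. Growth inhibition was measured relative to vehicle-treated controls.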

[17] = at 5.0 µM (retest, dose inferred, filed as 0.5)
[18] = at 50.0 µM (retest, dose inferred, filed as 5.0)

Measured: growth inhibition

Cc1ccc(NC(=O)/C(CC2N=c3c(ccc4c(O)c5ccccc5c(O)c34)=NC2O)=N/NC(C)(C)C)cc1 (stereo not given)
inactive: [1]; at 33.0 µM 5% | [1]; at 100.0 µM 7% | [2]; at 1.2 µM 7% | [2]; at 3.7 µM 16% | [2]; at 11.0 µM 10% | [2]; at 33.0 µM 28% | [2]; at 100.0 µM 16% | [3]; at 1.2 µM 3% | [3]; at 3.7 µM 4% | [3]; at 11.0 µM 2% | [3]; at 33.0 µM 1% | [3]; at 100.0 µM 1% | [4]; [17] 3% | [4]; [18] 32% | [4]; at 50.0 µM 27.4% | [5]; at 1.2 µM -4% | [5]; at 3.7 µM 12% | [5]; at 11.0 µM 20% | [5]; at 33.0 µM 40% | [5]; at 100.0 µM 18%

Cc1ccc([N+]2=NC(c3ccccc3)=NN(c3ccccc3)C2)cc1
inactive: [6]; at 1.2 µM 9% | [6]; at 3.7 µM 15% | [6]; at 11.0 µM 19% | [7]; at 1.2 µM 1% | [7]; at 3.7 µM 5% | [7]; at 11.0 µM 8% | [7]; at 33.0 µM 27% | [8]; at 1.2 µM 5% | [8]; at 3.7 µM 15% | [8]; at 11.0 µM 35% | [8]; at 33.0 µM 45% | [8]; at 100.0 µM 45% | [9]; at 1.2 µM 7% | [9]; at 3.7 µM 9% | [9]; at 11.0 µM 9% | [10]; at 1.2 µM 6% | [10]; at 3.7 µM 0% | [10]; [17] 15% | [10]; at 11.0 µM 2% | [10]; [18] 41% | [11]; at 1.2 µM -1% | [11]; at 3.7 µM -3% | [11]; [17] 2% | [11]; at 11.0 µM 1% | [11]; at 33.0 µM 65% | [11]; [18] 16% | [12]; at 1.2 µM 5% | [12]; at 3.7 µM 5% | [12]; at 11.0 µM 18% | [12]; at 33.0 µM 44% | [13]; at 1.2 µM 2% | [13]; at 3.7 µM -1% | [13]; at 11.0 µM 2% | [13]; at 33.0 µM 46% | [14]; [17] 11% | [14]; [18] 69% | [15]; at 1.2 µM 0% | [15]; at 3.7 µM -1% | [15]; [17] -2% | [15]; at 11.0 µM 12% | [1]; at 1.2 µM 0% | [1]; at 3.7 µM 4% | [1]; at 11.0 µM 7% | [2]; at 1.2 µM 1% | [2]; at 3.7 µM 4% | [2]; at 11.0 µM 7% | [3]; at 1.2 µM 0% | [3]; at 3.7 µM 1% | [3]; at 11.0 µM 5% | [4]; [17] 3% | [4]; [18] 45% | [5]; at 1.2 µM 2% | [5]; at 3.7 µM 11% | [5]; at 11.0 µM 11%
active: [6]; at 33.0 µM 90% | [6]; at 100.0 µM 96% | [7]; at 100.0 µM 96% | [9]; at 33.0 µM 89% | [9]; at 100.0 µM 97% | [10]; at 33.0 µM 84% | [10]; at 50.0 µM 97% | [10]; at 100.0 µM 95% | [11]; at 50.0 µM 91.8% | [11]; at 100.0 µM 96% | [12]; at 100.0 µM 96% | [13]; at 100.0 µM 96% | [14]; at 50.0 µM 95.8% | [15]; at 33.0 µM 94% | [15]; [18] 98% | [15]; at 50.0 µM 97.2% | [15]; at 100.0 µM 96% | [1]; at 33.0 µM 83% | [1]; at 100.0 µM 97% | [2]; at 33.0 µM 78% | [2]; at 100.0 µM 97% | [3]; at 33.0 µM 87% | [3]; at 100.0 µM 97% | [4]; at 50.0 µM 97.2% | [5]; at 33.0 µM 90% | [5]; at 100.0 µM 96%

O=[N+]([O-])c1cc(S(=O)(=O)Nc2ccccc2)ccc1Nc1ccccc1
active: [6]; at 11.0 µM 95% | [6]; at 33.0 µM 91% | [6]; at 100.0 µM 76% | [7]; at 11.0 µM 94% | [7]; at 33.0 µM 91% | [7]; at 100.0 µM 81% | [9]; at 11.0 µM 89% | [9]; at 33.0 µM 92% | [9]; at 100.0 µM 82% | [10]; at 11.0 µM 93% | [10]; at 33.0 µM 89% | [10]; [18] 94% | [10]; at 50.0 µM 80% | [10]; at 100.0 µM 75% | [11]; at 11.0 µM 93% | [11]; at 33.0 µM 89% | [11]; [18] 96% | [11]; at 50.0 µM 81.2% | [11]; at 100.0 µM 78% | [12]; at 11.0 µM 89% | [12]; at 33.0 µM 89% | [12]; at 100.0 µM 77% | [16]; [18] 91% | [16]; at 50.0 µM 85.5% | [13]; at 11.0 µM 94% | [13]; at 33.0 µM 89% | [13]; at 100.0 µM 76% | [15]; at 11.0 µM 94% | [15]; at 33.0 µM 91% | [15]; [18] 86% | [15]; at 50.0 µM 76.2% | [15]; at 100.0 µM 76% | [1]; at 11.0 µM 92% | [1]; at 33.0 µM 92% | [1]; at 100.0 µM 83% | [2]; at 11.0 µM 90% | [2]; at 33.0 µM 91% | [2]; at 100.0 µM 79% | [3]; at 11.0 µM 91% | [3]; at 33.0 µM 91% | [3]; at 100.0 µM 83% | [4]; [18] 98% | [4]; at 50.0 µM 77.7% | [5]; at 11.0 µM 95% | [5]; at 33.0 µM 91% | [5]; at 100.0 µM 79%
inactive: [6]; at 1.2 µM 0% | [6]; at 3.7 µM 13% | [7]; at 1.2 µM -16% | [7]; at 3.7 µM -19% | [8]; at 1.2 µM 2% | [8]; at 3.7 µM 2% | [8]; at 11.0 µM 23% | [8]; at 33.0 µM 19% | [8]; at 100.0 µM 3% | [9]; at 1.2 µM -18% | [9]; at 3.7 µM 11% | [10]; at 1.2 µM 11% | [10]; at 3.7 µM 28% | [10]; [17] 51% | [11]; at 1.2 µM 18% | [11]; at 3.7 µM 19% | [11]; [17] 39% | [12]; at 1.2 µM -26% | [12]; at 3.7 µM -29% | [16]; [17] 2% | [13]; at 1.2 µM 14% | [13]; at 3.7 µM -1% | [15]; at 1.2 µM 15% | [15]; at 3.7 µM 40% | [15]; [17] -7% | [1]; at 1.2 µM -28% | [1]; at 3.7 µM -18% | [2]; at 1.2 µM -26% | [2]; at 3.7 µM -15% | [3]; at 1.2 µM 0% | [3]; at 3.7 µM -8% | [4]; [17] 33% | [5]; at 1.2 µM -3% | [5]; at 3.7 µM 18%
